Pf Dd2 growth: inhibitors of Plasmodium falciparum Dd2 growth; P. falciparum Dd2 growth, SYBR Green, 72 h; stronger effect = lower value; activity change, % at 10 µM; 2.3% of 94,000 active; AID 1159554; in the data active = activity change below about -80%
C diff growth: blocks growth of Clostridium difficile; Clostridium difficile clinical isolate growth, OD600, 24 h; stronger effect = lower value; 0.25% of 86,000 active; growth activity, negative = inhibition, % at 16 µg/mL (by protocol);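 active = mean growth activity at or below -80% and every replicate also at or below -80%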;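 also: 0% = DMSO wells and -100% = levofloxacin 16 µg/mL wells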
Tcruzi prolif: blocks T. cruzi growth in NIH3T3 culture. T. cruzi beta-gal in NIH3T3, GalScreen luminescence, 90 h. inhibition, % at 8.34 µM. 5.9% of 77,000 active. AID 624255;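 active = mean inhibition above about 93%, with at least 55% of replicates each passing it, limit read from the data, passing the limit was not always enough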
* hit, by the source's call; x = no result shown. Most compounds without a hit are left out; they make up all but 6.8% or so of the library.

SMILES	Pf Dd2 growth	C diff growth	Tcruzi prolif
C[C@@H]1CCCCO[C@H](CN(C)C(=O)Nc2ccc(C(F)(F)F)cc2)[C@H](C)CN([C@@H](C)CO)C(=O)c2cc(NC(=O)Nc3cccc4ccccc34)ccc2O1	-73	-13	86
COc1ccc(C#Cc2ccc([C@@H]3[C@H](CO)N4CCCCN(C(=O)Nc5cccc(F)c5)C[C@@H]34)cc2)cc1	-84*	-85*	62
O=C(C[C@@H]1C=C[C@@H](NC(=O)CN2CCOCC2)[C@@H](CO)O1)NC1CCCCC1	16	4	-26
Cc1ccc(S(=O)(=O)N(C)C[C@H]2OCCCC[C@H](C)Oc3ccc(NC(=O)Nc4cccc5ccccc45)cc3C(=O)N([C@@H](C)CO)C[C@H]2C)cc1	-82*	3	x
CCCNC(=O)[C@H]1[C@H](CO)[C@H]2Cn3c(ccc(-c4ccccc4)c3=O)[C@H]2N1C(=O)C1CC1	17	-4	x
C[C@H](CO)N1C[C@H](C)[C@@H](CN(C)Cc2ccc(-c3ccccc3)cc2)Oc2ccc(NC(=O)Nc3ccc4c(c3)OCO4)cc2C1=O	-24	17	47
COc1ccccc1CNC(=O)C[C@H]1CC[C@@H]2[C@H](COC[C@@H](O)CN2Cc2ccccc2)O1	-2	5	x
CCCNC(=O)N1[C@H](CO)[C@H](c2ccc(-c3ccccc3)cc2)[C@@H]1CNC(C)=O	-1	2	14
Cc1noc(C)c1S(=O)(=O)Nc1ccc2c(c1)CC(=O)N([C@@H](C)CO)C[C@H](C)[C@H](CN(C)Cc1ccc(C(=O)O)cc1)O2	7	4	-9
C[C@@H]1CN([C@H](C)CO)S(=O)(=O)c2ccc(Br)cc2O[C@H]1CN(C)C(=O)Nc1ccc(F)cc1	14	2	12
Cc1ccc(S(=O)(=O)Nc2ccc3c(c2)C(=O)N([C@H](C)CO)C[C@H](C)[C@@H](CN(C)C(=O)Nc2ccccc2)OCCCC[C@@H](C)O3)cc1	-18	x	-98
COc1ccc(NC(=O)N(C)C[C@@H]2Oc3cc(C#CCC(C)C)ccc3S(=O)(=O)N([C@@H](C)CO)C[C@H]2C)cc1	-53	-17	91
COc1ccc(S(=O)(=O)N(C)C[C@H]2Oc3ccc(NC(=O)C4CC4)cc3CC(=O)N([C@H](C)CO)C[C@H]2C)cc1	3	5	36
COc1ccc(CN(C)C[C@H]2Oc3c(NC(=O)Nc4ccc(C(F)(F)F)cc4)cccc3C(=O)N([C@@H](C)CO)C[C@H]2C)cc1	-21	-101*	x
Cc1ccccc1-c1cnc2c(c1)C(=O)N([C@@H](C)CO)C[C@H](C)[C@@H](CN(C)Cc1ccncc1)O2	-3	5	51
C/C=C/c1ccc([C@H]2[C@@H](CO)N(C(=O)C3CC3)C23CN(S(=O)(=O)CC)C3)cc1	-25	-2	x
Cc1ccc(S(=O)(=O)N(C)C[C@H]2Oc3ccc(NC(=O)c4ccncc4)cc3C(=O)N([C@@H](C)CO)C[C@@H]2C)cc1	-88*	-3	13
Cc1ccc(S(=O)(=O)N(C)C[C@@H]2OCCCC[C@H](C)Oc3ccc(NC(=O)Nc4ccc(F)cc4)cc3C(=O)N([C@@H](C)CO)C[C@@H]2C)cc1	-83*	x	x
O=C(C[C@H]1CC[C@H]2[C@@H](COC[C@@H](O)CN2S(=O)(=O)c2cccc(Cl)c2)O1)NCc1ccncn1	3	x	27
COc1ccc2c3c(n(C)c2c1)[C@@H](CO)N(Cc1nccs1)CC31CCN(C(=O)CC2CC2)CC1	37	x	x
COc1ccc2c3c([nH]c2c1)[C@@H](CO)N(Cc1ccncc1)CC31CCN(Cc2ccc(-c3ccccn3)cc2)CC1	-91*	4	x
C[C@@H]1CCCCO[C@H](CN(C)S(=O)(=O)c2ccccc2)[C@@H](C)CN([C@@H](C)CO)C(=O)c2cc(NC(=O)CCC(F)(F)F)ccc2O1	-62	17	78
O=C(Nc1ccccc1)N1CCCCN2[C@@H](CO)[C@@H](c3ccc(-c4ccccc4F)cc3)[C@@H]2C1	-37	57	95
COc1ccc(S(=O)(=O)Nc2ccc3c(c2)C(=O)N([C@@H](C)CO)C[C@@H](C)[C@H](CN(C)S(=O)(=O)c2ccccc2)OCCCC[C@H](C)O3)cc1	-34	-4	x
COc1ccc2c3c([nH]c2c1)[C@H](CO)N(C(=O)Nc1ccc(F)cc1)CC31CN(Cc2ccccc2OC)C1	-54	x	x
SMILES	Pf Dd2 growth	C diff growth	Tcruzi prolif
N#C[C@H]1[C@@H](c2ccc(-c3cccc(F)c3)cc2)[C@@H](CO)N1c1nc(-c2ccccc2)cs1	25	1	94
C[C@H](CO)N1C[C@H](C)[C@@H](CN(C)C)Oc2cc(-c3ccccc3F)ccc2S1(=O)=O	1	-3	90
C[C@H](CO)N1C[C@H](C)[C@@H](CN(C)Cc2ccc(C(=O)Nc3ccccc3N)cc2)Oc2ccc(NS(=O)(=O)c3ccccc3)cc2CC1=O	-83*	7	62
C[C@@H]1CCCCO[C@@H](CN(C)Cc2ccccc2)[C@@H](C)CN([C@@H](C)CO)C(=O)c2cc(NC(=O)Nc3ccc(C(F)(F)F)cc3)ccc2O1	-62	29	86
C[C@H]1CN([C@@H](C)CO)C(=O)c2c(c3ccccc3n2C)-c2ccccc2CO[C@H]1CN(C)S(=O)(=O)c1ccccc1	-84*	x	65
C=C[C@@H](CO)NS(=O)(=O)c1ccc(Br)cc1	x	1	x
CS(=O)(=O)N1CC2(C1)[C@H](c1ccccc1)[C@H](CO)N2Cc1ccccn1	-2	0	x
C[C@H]1CN([C@@H](C)CO)C(=O)c2c(c3ccccc3n2C)-c2ccccc2CO[C@@H]1CN(C)C(=O)Nc1cccc(Cl)c1Cl	-84*	14	x
COc1ccc2c3c(n(C)c2c1)[C@@H](CO)N(Cc1cccc(Cl)c1)CC31CCN(C(C)=O)CC1	-38	-1	x
C[C@H](CO)N1C[C@H](C)[C@@H](CN(C)C(=O)c2ccncc2)Oc2ncc(-c3ccc(C(=O)N(C)C)cc3)cc2C1=O	22	1	x
C[C@@H]1CN([C@H](C)CO)C(=O)c2cccc(NC(=O)Nc3cccc4ccccc34)c2O[C@@H]1CN(C)Cc1ccc(C(=O)Nc2ccccc2N)cc1	-92*	1	x
Cc1noc(C)c1NC(=O)N(C)C[C@H]1Oc2ccc(NC(=O)NC3CCCCC3)cc2CC(=O)N([C@@H](C)CO)C[C@H]1C	5	3	31
COc1ccc(S(=O)(=O)N(C)C[C@H]2OCCCC[C@H](C)Oc3ccc(NC(=O)c4ccccc4)cc3C(=O)N([C@H](C)CO)C[C@H]2C)cc1	-87*	16	57
COc1cccc(S(=O)(=O)N(C)C[C@H]2Oc3ncc(C#CC(C)C)cc3C(=O)N([C@H](C)CO)C[C@@H]2C)c1	-72	-11	65
C[C@@H]1CCCCO[C@H](CN(C)Cc2ccc(C(F)(F)F)cc2)[C@@H](C)CN([C@@H](C)CO)C(=O)c2cc(NC(=O)Nc3ccccc3)ccc2O1	-82*	6	70
C[C@H](CO)N1C[C@H](C)[C@H](CN(C)Cc2ccc(C(=O)Nc3ccccc3N)cc2)Oc2c(NS(=O)(=O)c3ccccc3)cccc2C1=O	-86*	-4	x
C[C@@H]1CN([C@@H](C)CO)C(=O)c2cc(NC(=O)Nc3ccc(F)cc3)ccc2O[C@@H]1CN(C)Cc1ccc(C(=O)Nc2ccccc2N)cc1	-84*	26	x
